Test [1] addresses Aldehyde dehydrogenase, mitochondrial (Homo sapiens) (UniProt P05091). Briefly: qHTS for Inhibitors of the Aldehyde Dehydrogenase Family (ALDH2) Confirmatory screens (AID 2061303; active = well fitted inhibition curve with a large enough effect; title and protocol of this record describe different tests; note: nearly all actives have a fitted effect of over 45% in size; note: potency is the fitted concentration of half-maximal effect). A general note: qHTS replaces the single test concentration by a dilution series.
Test [2] has the same target. Briefly: qHTS for Inhibitors of the Aldehyde Dehydrogenase Family (ALDH2) Primary screen (AID 2061308). Note: nearly all actives have a fitted effect of over 55% in size. Note: potency is the fitted concentration of half-maximal effect.
The target in test [3] is Retinaldehyde dehydrogenase 3 (Homo sapiens) (UniProt P47895). Briefly: qHTS for Inhibitors of the Aldehyde Dehydrogenase Family (ALDH1A3) Confirmatory screens (AID 2061311). Note: nearly all actives have a fitted effect of over 60% in size. Note: potency is the fitted concentration of half-maximal effect.
Test [4] has as its target Retinal dehydrogenase 2 (Homo sapiens) (UniProt O94788). Briefly: qHTS for Inhibitors of the Aldehyde Dehydrogenase Family (ALDH1A2) Confirmation screens (AID 2061314). Note: nearly all actives have a fitted effect of over 65% in size. Note: potency is the fitted concentration of half-maximal effect.
Test [5] concerns the target Retinaldehyde dehydrogenase 3 (Homo sapiens) (UniProt P47895). Briefly: qHTS for Inhibitors of the Aldehyde Dehydrogenase Family (ALDH1A3) Primary screen (AID 2061315).
The target of test [6] is Aldehyde dehydrogenase 1A1 (Homo sapiens) (UniProt P00352). Briefly: qHTS for Inhibitors of the Aldehyde Dehydrogenase Family (ALDH1A1) Confirmatory screens (AID 2061316). Note: nearly all actives have a fitted effect of over 65% in size. Note: potency is the fitted concentration of half-maximal effect.
The nature of test [7]: qHTS for Inhibitors of the Aldehyde Dehydrogenase Family (ALDH1A2, ALDH1A3, ALDH2, ALDH3A1) (AID 2061307). Note: nearly all actives have a fitted effect of over 50% in size.

Inconclusive results are not listed. Calls of active or inactive are those of the source. Unless noted, calls come from the whole dose curve; as a rule, active = well fitted curve in the direction sought with a large enough effect; inconclusive = small, poorly fitted or top-dose-only effect, or another doubt; inactive = no such curve, though single readings can be large; an effect the other way counts as inactive or inconclusive.

For `CN1CCN(c2nn3c(=O)c4ccccc4nc3s2)CC1`, the Potency entry in test [1] and in test [2] was “inactive” throughout. Besides, in test [3], the Potency is 8.96 µM (active).
For `CN1CCN(c2cccc(CNc3nn4c(=O)c5ccccc5nc4s3)c2)CC1`, the Potency entry in test [1], in test [2], in test [3] and in test [5] was “inactive” each time. Besides, in test [4], the Potency was 25.2 µM (active).
Turning to `CC(=O)NC(c1ccco1)c1cc(Cl)c2ccc(N3CCCCC3)nc2c1O` (configuration not stated), the Potency in test [1] is 10.1 µM (active); in test [3], 11.3 µM (active); in test [4], 1.59 µM (active); in test [6], 2.25 µM (active). Further, the Potency entry in test [2] and in test [5] was “inactive” throughout.
For the compound `N#Cc1cc(C2=Nc3ccc(Br)cc3NC(=O)C2)ccn1`, the Potency result in test [1], in test [2], in test [3], in test [4], in test [5] and in test [6] was “inactive” in each case.
For `O=C(Nc1cncc(O)c1)c1cccs1`, the Potency in test [1] was 12.7 µM (active); in test [3], 12.7 µM (active); in test [4], 2.25 µM (active). For the same compound, the Potency result in test [2] and in test [5] was “inactive” each time.
On to `CC(=O)c1ccc(N2CCN(C(=O)Nc3ccc(C(C)C)cc3)CC2)cc1`, for which the Potency result in test [1] and in test [7] was “inactive” each time. Moreover, the Potency in test [6] was 3.24 µM (active).
Turning to `O=C1c2ccccc2NC(c2ccc(-c3ccccc3F)o2)N1O` (configuration not stated), the values for the Potency in test [1], in test [2] and in test [4] were 11.3 µM (active), 8.91 µM (active) and 25.2 µM (active), respectively. Moreover, the Potency result in test [3] and in test [5] was “inactive” throughout.
`CC(=O)N1CCN(c2ccc(NCc3ccc(C)cc3)cc2)CC1`: the Potency entry in test [1] and in test [2] was “inactive” each time. The values for the Potency in test [3] and in test [4] were 22.5 µM (active) and 11.3 µM (active), respectively.

Source of the values: PubChem BioAssay (NCATS).
